In PubChem BioAssay (Tox21):
Results filed as inconclusive are left out. Where a call stands in place of a potency, no number is given. Activity calls are given as the source filed them. Unless noted, calls come from the whole dose curve.

How the values were obtained:
[1] = Nuclear factor erythroid 2-related factor 2/antioxidant responsive element (Nrf2/ARE) small molecule agonists: qHTS cell viability counter screen in human keratinocytes (AID 1919968; active = well fitted curve in the direction sought with a large enough effect in the repeat runs; an effect the other way counts as inactive or inconclusive; note: nearly all actives have a fitted effect of over 55% in size; note: potency is the fitted concentration of half-maximal effect)
Method in brief: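 Parallel cytotoxicity read: KeratinoSens HaCaT cells, compound treatment 23 h, viability by CellTiter-Fluor fluorescence 1 h post-reagent.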

[2] = Nuclear factor erythroid 2-related factor 2/antioxidant responsive element (Nrf2/ARE) small molecule agonists: luciferase reporter gene qHTS assay in human keratinocytes (AID 1919969); note: nearly all actives have a fitted effect of over 35% in size; note: potency is the fitted concentration of half-maximal effect
[3] = biological target: Gonadotropin-releasing hormone receptor (Homo sapiens) (UniProt P30968); assay: Human gonadotropin-releasing hormone receptor (GnRHR) small molecule agonists, calcium flux assay in GnRHR-HEK293 cells (AID 1920063); note: nearly all actives have a fitted effect of over 35% in size
Chain of Gonadotropin-releasing hormone receptor (Homo sapiens) (P30968 whole entry, looked up): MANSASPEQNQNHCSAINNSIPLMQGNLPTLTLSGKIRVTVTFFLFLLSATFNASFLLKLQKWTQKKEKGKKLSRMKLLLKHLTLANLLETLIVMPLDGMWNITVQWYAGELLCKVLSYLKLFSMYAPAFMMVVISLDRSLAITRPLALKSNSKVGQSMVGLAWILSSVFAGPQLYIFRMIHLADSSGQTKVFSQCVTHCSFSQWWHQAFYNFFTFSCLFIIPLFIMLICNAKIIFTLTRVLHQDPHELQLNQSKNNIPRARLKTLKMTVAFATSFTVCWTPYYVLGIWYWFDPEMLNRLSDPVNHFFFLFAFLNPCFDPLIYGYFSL
Method in brief: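 Calcium flux, agonist mode, human GnRHR stably integrated in HEK293; dye 1 h at 37 C before compound; Ex/Em=480/540 kinetic read, 3 min; 15 concentrations, triplicate.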

[4] = biological target: KiSS-1 receptor (Homo sapiens) (UniProt Q969F8); assay: Human kisspeptin (KISS1R) small molecule agonists, calcium flux assay in KISS1R-HEK293 cells (AID 1920064; active = well fitted curve in the direction sought with a large enough effect in the repeat runs; an effect the other way counts as inactive or inconclusive)
Chain of KiSS-1 receptor (Homo sapiens) (Q969F8 whole entry, looked up): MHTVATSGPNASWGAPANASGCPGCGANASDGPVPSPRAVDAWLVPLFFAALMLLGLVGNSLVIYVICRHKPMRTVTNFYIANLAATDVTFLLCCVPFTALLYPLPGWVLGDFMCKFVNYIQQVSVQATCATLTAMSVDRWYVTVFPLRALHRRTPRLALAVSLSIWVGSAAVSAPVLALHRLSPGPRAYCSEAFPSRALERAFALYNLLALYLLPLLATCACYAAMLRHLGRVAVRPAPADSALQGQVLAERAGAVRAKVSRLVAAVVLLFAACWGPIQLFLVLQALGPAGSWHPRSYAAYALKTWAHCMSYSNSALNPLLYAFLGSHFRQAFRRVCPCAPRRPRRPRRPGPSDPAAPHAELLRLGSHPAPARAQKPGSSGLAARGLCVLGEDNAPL
Method in brief: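 Triplicate 15-concentration series were applied to dye-loaded human KISS1R HEK293 cells, and agonist-evoked calcium fluorescence was captured for 3 min.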

[5] = G protein-coupled receptor (GPCR) small molecule agonists, calcium flux assay: HEK293 wild type cell line counter screen (AID 1920065)
Method in brief: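 Non-specific calcium responders were flagged by adding DMSO-dissolved compounds to dye-loaded cells and reading 480/540 nm fluorescence each second for 3 min; ATP served as positive control.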

[6] = p53 small molecule agonists, cell-based qHTS assay with human liver microsomes (AID 1963577)
Method in brief: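 Compounds act here after metabolic activation: human liver microsomes and NADPH, both at 0.5 mg/mL final, were co-added to p53RE-bla cells. Incubation ran 16 h at 37 C, followed by LiveBLAzer detection.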

[7] = p53 small molecule agonists, cell-based qHTS assay with rat liver microsomes (AID 1963578)
Method in brief: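 Read-out is beta-lactamase reporter fluorescence (LiveBLAzer, 2 h, room temperature, dark) in p53RE-bla cells treated 16 h at 37 C with compound, rat liver microsomes and NADPH, both 0.5 mg/mL final.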

[8] = p53 small molecule agonists, cell-based qHTS assay with human liver microsomes: qHTS cell viability counter screen (AID 1963579); note: nearly all actives have a fitted effect of over 45% in size
Method in brief: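 Cells carrying the p53 response-element beta-lactamase reporter are treated for 16 h at 37 C with test compounds in the presence of human liver microsomes and NADPH (both 0.5 mg/mL final); ATP-based CellTiter-Glo luminescence then reports viability.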

[9] = p53 small molecule agonists, cell-based qHTS assay with rat liver microsomes: qHTS cell viability counter screen (AID 1963580); note: nearly all actives have a fitted effect of over 45% in size; note: potency is the fitted concentration of half-maximal effect
Method in brief: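 Rat liver microsome (0.5 mg/mL final) and NADPH (0.5 mg/mL final) co-incubation with compounds for 16 h at 37 C on HCT-116 p53RE-bla cells; cytotoxicity taken from intracellular ATP luminescence.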

[10] = p53 small molecule agonists, cell-based qHTS assay (AID 1963582; active = well fitted activation curve with a large enough effect in the signal ratio in the repeat runs, not every such curve was filed as active; the % refers to the signal ratio)
Method in brief: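 Beta-lactamase reporter cells (p53RE-bla) treated with compounds for 16 h at 37 C; FRET substrate, 2 h, room temperature; fluorescence intensity.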

[11] = biological target: 5-hydroxytryptamine receptor 2A (Homo sapiens) (UniProt P28223); assay: 5-hydroxytryptamine receptor 2A (HTR2A) small molecule antagonists, cell-based qHTS assay (AID 1963586); note: nearly all actives have a fitted effect of over 45% in size; note: potency is the fitted concentration of half-maximal effect
Chain of 5-hydroxytryptamine receptor 2A (Homo sapiens) (P28223 whole entry, looked up): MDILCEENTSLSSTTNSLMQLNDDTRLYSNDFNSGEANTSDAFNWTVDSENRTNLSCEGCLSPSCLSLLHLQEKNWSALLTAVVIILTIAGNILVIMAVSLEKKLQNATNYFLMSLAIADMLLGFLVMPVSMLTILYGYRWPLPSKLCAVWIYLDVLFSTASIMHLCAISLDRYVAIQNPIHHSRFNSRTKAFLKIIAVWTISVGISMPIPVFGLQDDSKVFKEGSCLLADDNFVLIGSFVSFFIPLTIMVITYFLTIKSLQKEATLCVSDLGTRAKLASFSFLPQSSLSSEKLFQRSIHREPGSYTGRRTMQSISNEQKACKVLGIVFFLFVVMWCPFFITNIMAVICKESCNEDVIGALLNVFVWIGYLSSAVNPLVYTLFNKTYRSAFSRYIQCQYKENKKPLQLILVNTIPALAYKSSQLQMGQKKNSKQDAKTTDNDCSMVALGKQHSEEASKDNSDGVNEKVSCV
Method in brief: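 CHO cells stably expressing human HTR2A were plated for 18 h at 37 C, then loaded with calcium dye for 1 h. Compounds were preincubated 5 min at room temperature before DOI (4 nM solution) was added. Kinetic fluorescence was read for 3 min.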

[12] = biological target: 5-hydroxytryptamine receptor 2A (Homo sapiens) (UniProt P28223); assay: 5-hydroxytryptamine receptor 2A (HTR2A) small molecule agonists, cell-based qHTS assay (AID 1963587); note: nearly all actives have a fitted effect of over 30% in size
Method in brief: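 Kinetic calcium-flux fluorescence (2 min, 1 sec intervals) after compound addition in agonist mode. HTR2A-CHO cells were cultured 18 h, then dye-loaded 1 h at 37 C.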

[13] = biological target: Muscarinic acetylcholine receptor M1 (Homo sapiens) (UniProt P11229); assay: Cholinergic receptor muscarinic 1 (CHRM1) small molecule antagonists, cell-based qHTS assay (AID 1963588); note: nearly all actives have a fitted effect of over 40% in size; note: potency is the fitted concentration of half-maximal effect
Chain of Muscarinic acetylcholine receptor M1 (Homo sapiens) (P11229 whole entry, looked up): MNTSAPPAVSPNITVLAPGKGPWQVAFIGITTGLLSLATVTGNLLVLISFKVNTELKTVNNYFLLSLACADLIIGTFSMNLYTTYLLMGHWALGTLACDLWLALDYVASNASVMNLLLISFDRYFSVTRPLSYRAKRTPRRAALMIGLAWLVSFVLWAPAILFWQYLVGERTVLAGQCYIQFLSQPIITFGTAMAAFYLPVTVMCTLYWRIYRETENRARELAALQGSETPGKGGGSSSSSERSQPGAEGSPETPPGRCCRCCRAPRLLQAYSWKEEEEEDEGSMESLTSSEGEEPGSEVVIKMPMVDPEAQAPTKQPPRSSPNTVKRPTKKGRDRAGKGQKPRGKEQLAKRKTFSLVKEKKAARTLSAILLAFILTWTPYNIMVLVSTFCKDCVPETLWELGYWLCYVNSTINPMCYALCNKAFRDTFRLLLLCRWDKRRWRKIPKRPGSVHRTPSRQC
Method in brief: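 Compounds were tested at 15 concentrations in three independent runs. Dye-loaded CHRM1-CHO cells were exposed 5 min at room temperature before stimulation by acetylcholine added at 50nM. Intracellular calcium was read kinetically on FDSS for 3 min.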

[14] = biological target: Muscarinic acetylcholine receptor M1 (Homo sapiens) (UniProt P11229); assay: Cholinergic receptor muscarinic 1 (CHRM1) small molecule agonists, cell-based qHTS assay (AID 1963589); note: nearly all actives have a fitted effect of over 35% in size
Method in brief: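 qHTS, 15-point titration, 3 independent runs: compounds pin-transferred onto dye-loaded CHRM1-CHO cells (human M1), calcium fluorescence followed every second to detect agonism.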

[15] = cAMP Responsive Elements (CRE) small molecule antagonists, cell-based qHTS assay (AID 1963591; active = well fitted inhibition curve with a large enough effect in the signal ratio in the repeat runs, not every such curve was filed as active; the % refers to the signal ratio)
Method in brief: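 Fluorescence intensity from cleaved LiveBLAzer B/G substrate (2 h, room temperature) quantified CRE-bla activity in HEK 293T cells exposed 3 h to compound with 0.25 uM final NKH477.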

[16] = biological target: Beta-2 adrenergic receptor (Homo sapiens) (UniProt P07550); assay: Adrenergic beta2 receptor (ADRB2) small molecule antagonists, cell-based qHTS assay (AID 1963592); note: series mostly up to about 92 µM; nearly all actives have a fitted effect of over 50% in size
Chain of Beta-2 adrenergic receptor (Homo sapiens) (P07550 whole entry, looked up): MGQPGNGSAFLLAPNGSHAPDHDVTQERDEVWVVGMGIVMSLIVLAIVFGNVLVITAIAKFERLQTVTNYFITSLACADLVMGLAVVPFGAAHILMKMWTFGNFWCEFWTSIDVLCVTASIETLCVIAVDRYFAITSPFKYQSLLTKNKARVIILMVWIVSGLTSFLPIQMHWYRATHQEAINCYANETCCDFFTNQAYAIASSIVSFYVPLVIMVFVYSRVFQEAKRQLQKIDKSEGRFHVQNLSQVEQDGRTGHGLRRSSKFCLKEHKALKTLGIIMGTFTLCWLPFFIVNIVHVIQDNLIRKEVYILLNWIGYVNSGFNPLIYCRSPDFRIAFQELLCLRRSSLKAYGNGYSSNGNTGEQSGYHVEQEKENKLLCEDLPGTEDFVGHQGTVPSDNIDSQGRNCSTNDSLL
Method in brief: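 Assay format: CHO-ADRB2 cells, 18-20hr seeding at 37C/5% CO2, then compound plus 1nM isoproterenol agonist mix for 0.5hr RT. Homogeneous time-resolved fluorescence cAMP detection after 1hr, expressed as 665/615 nm ratio.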

[17] = biological target: D(2) dopamine receptor (Homo sapiens) (UniProt P14416); assay: Dopamine D2 receptor (DRD2) small molecule agonists, cell-based qHTS assay (AID 1963594); note: nearly all actives have a fitted effect of over 35% in size
Chain of D(2) dopamine receptor (Homo sapiens) (P14416 whole entry, looked up): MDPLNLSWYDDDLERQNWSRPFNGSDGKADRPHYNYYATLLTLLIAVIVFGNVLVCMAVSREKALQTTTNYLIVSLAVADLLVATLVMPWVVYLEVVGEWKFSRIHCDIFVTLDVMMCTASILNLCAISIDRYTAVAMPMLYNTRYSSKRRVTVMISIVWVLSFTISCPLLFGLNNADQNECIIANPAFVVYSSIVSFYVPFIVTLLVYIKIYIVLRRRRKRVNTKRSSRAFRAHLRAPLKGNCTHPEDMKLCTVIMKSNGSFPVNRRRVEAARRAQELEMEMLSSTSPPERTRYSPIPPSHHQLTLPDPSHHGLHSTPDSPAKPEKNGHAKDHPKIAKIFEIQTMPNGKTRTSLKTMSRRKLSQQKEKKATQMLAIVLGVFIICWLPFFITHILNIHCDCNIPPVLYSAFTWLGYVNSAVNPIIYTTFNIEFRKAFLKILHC
Method in brief: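 cAMP accumulation in DRD2-HEK293 cells measured by HTRF after 1 h detection; compounds added 10 min before NKH477 (200nM […]) forskolin-analogue stimulation, 30 min at room temperature, with Ro20-1724 present at 0.1 mM final.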

[18] = biological target: D(2) dopamine receptor (Homo sapiens) (UniProt P14416); assay: Dopamine D2 receptor (DRD2) small molecule antagonists, cell-based qHTS assay (AID 1963595; active = well fitted inhibition curve with a large enough effect in the signal ratio in the repeat runs, with a control signal flat; the % refers to the signal ratio; note: potency is the fitted concentration of half-maximal effect)
Method in brief: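 Stable D2 receptor HEK293 line, 24 h after seeding. Compound preincubated 10 min, then quinpirole (12 nM) with forskolin analogue NKH477 (200 nM), 30 min, room temperature. Detection by time-resolved FRET of cAMP.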

[19] = biological target: Beta-2 adrenergic receptor (Homo sapiens) (UniProt P07550); assay: Adrenergic beta2 receptor (ADRB2) small molecule agonists, cell-based qHTS assay (AID 1963593);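 note: CHO cells stably overexpressing human ADRB2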
Method in brief: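 CHO cells stably over-expressing ADRB2 were plated overnight at 37C, then dosed with compounds plus a stimulation mix containing 100uM IBMX and 25uM Ro-20-1724 for 0.5hr at room temperature. cAMP was measured by HTRF competition, 1hr.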

[20] = cAMP Responsive Elements (CRE) small molecule agonists, cell-based qHTS assay (AID 1963590)
Method in brief: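 Quantitative HTS for CRE agonists: HEK 293T CRE-bla cells, overnight plating, 3 h compound incubation at 37 C/5% CO2, then 2 h room-temperature LiveBLAzer B/G FRET substrate loading.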

Row | SMILES | Potency [1] | Potency [2] | Potency [3] | outcome [4] | outcome [5] | Potency [6] | Potency [7] | Potency [8] | Potency [9] | Potency [10] | Potency [11] | Potency [12] | Potency [13] | Potency [14] | Potency [15] | Potency [16] | Potency [17] | Potency [18] | Potency [19] | Potency [20]
1 | Oc1c(Br)cc(Br)c2cccnc12 | 2660 nM (active) | 841 nM (active) | inactive | inactive | inactive | inactive | inactive | inactive | inactive | inactive | inactive | inactive | inactive | inactive | inactive | inactive | inactive | inactive | – | –
2 | O=C(O)c1cccc(Oc2ccccc2)c1 | inactive | inactive | inactive | inactive | inactive | inactive | inactive | inactive | inactive | inactive | inactive | inactive | inactive | inactive | – | inactive | inactive | – | inactive | –
3 | O=C1C=CCCC1 | inactive | inactive | inactive | inactive | inactive | inactive | inactive | inactive | inactive | inactive | inactive | inactive | inactive | inactive | – | inactive | inactive | inactive | – | inactive
4 | CCC1NC(=O)c2cc(S(N)(=O)=O)c(Cl)cc2N1 (stereo not given) | inactive | inactive | inactive | inactive | inactive | inactive | inactive | inactive | inactive | inactive | inactive | – | inactive | inactive | inactive | inactive | inactive | – | inactive | –
5 | O=C(O)C1(C(=O)O)CCC1.[NH2-].[NH2-].[Pt+2] | inactive | inactive | inactive | inactive | inactive | inactive | inactive | inactive | inactive | inactive | inactive | inactive | – | – | – | inactive | – | inactive | – | inactive
6 | C=C(C)C1CCC(C)CC1O (stereo not given) | inactive | inactive | inactive | inactive | inactive | inactive | inactive | inactive | 1620 nM (active) | inactive | inactive | inactive | – | inactive | inactive | inactive | inactive | inactive | – | inactive
7 | CCOC(=O)C(=O)c1csc(NC=O)n1 | inactive | inactive | inactive | inactive | inactive | inactive | inactive | inactive | inactive | inactive | inactive | – | inactive | inactive | inactive | inactive | inactive | inactive | inactive | inactive
8 | CCCCCC[C@@H](O)C/C=C\CCCCCCCC(=O)OCC(O)CO (stereo not given in full) | inactive | inactive | inactive | inactive | inactive | inactive | inactive | inactive | inactive | inactive | inactive | inactive | – | inactive | – | inactive | – | inactive | – | –
9 | CC(=O)Nc1ccc(S(N)(=O)=O)cc1 | inactive | inactive | inactive | inactive | inactive | inactive | inactive | inactive | inactive | inactive | – | inactive | inactive | inactive | inactive | inactive | – | inactive | – | inactive
10 | CCNS(=O)(=O)c1ccc(C)cc1 | inactive | inactive | inactive | inactive | inactive | inactive | inactive | inactive | inactive | inactive | inactive | inactive | inactive | – | inactive | inactive | inactive | inactive | inactive | inactive
11 | CC(=O)OCC(C)C | inactive | inactive | inactive | inactive | inactive | inactive | inactive | inactive | inactive | inactive | inactive | inactive | – | – | – | inactive | inactive | inactive | inactive | inactive
12 | CC[N+]1(CC)CCC(=C(c2ccccc2)c2ccccc2)C1C (stereo not given) | inactive | inactive | inactive | inactive | inactive | inactive | inactive | inactive | inactive | inactive | – | inactive | 25.9 nM (active) | inactive | inactive | inactive | – | inactive | – | inactive
13 | CN1CCC(=C2c3ccccc3CCc3sccc32)CC1 | inactive | inactive | inactive | inactive | inactive | inactive | inactive | inactive | inactive | inactive | 11.6 nM (active) | – | 14.5 nM (active) | inactive | – | – | inactive | 11900 nM (active) | – | inactive
14 | CCC=O | inactive | inactive | inactive | inactive | inactive | inactive | inactive | inactive | inactive | inactive | – | inactive | inactive | inactive | inactive | inactive | inactive | inactive | – | inactive
15 | C=C1CC[C@H]2O[C@]2(C)CC[C@@H]2[C@@H]1CC2(C)C | inactive | inactive | inactive | inactive | inactive | inactive | inactive | inactive | inactive | inactive | inactive | – | inactive | – | inactive | inactive | – | inactive | inactive | inactive
16 | Nc1nc(-c2ccccc2)c(Br)c(=O)[nH]1 | inactive | inactive | inactive | inactive | inactive | inactive | inactive | inactive | inactive | inactive | inactive | inactive | – | inactive | – | inactive | – | inactive | inactive | inactive
